The test system of assay [1] is Plasmodium falciparum Sir2 (PF13_0152, Sir2A). In words: Plasmodium falciparum Sir2A binding compounds – biochemical, small-molecule microarray, 635 nm fluorescence, primary screen (AID 1098).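 Note: score merges spot fluorescence intensity with its signal-to-noise ratio.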 To be noted: fluorescence 635 nm, higher = more signal.
A short description of assay [2]: probe aDKK1 binding to arrayed compounds – biochemical, biotinylated probe, 635/667 nm fluorescence, primary screen (AID 1099).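 Note: score merges 667nm spot fluorescence with signal to noise across triplicate slides.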 To be noted: small-molecule microarray, higher = more signal.
Assay [3] can be described thus: probe aCHRDL2 binding to arrayed compounds – biochemical, biotinylated probe, 635/667 nm fluorescence, primary screen (AID 1100). The note with it: small-molecule microarray, higher = more signal.
Assay [4] in a line: change in splice reporter luminescence, either direction, cell-based, HEK293, spliceosome inhibition project, primary screen (AID 1101).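 Note: HEK293 cells carrying a splicing-competent luciferase reporter gene; test concentration not given here.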 To be noted: HEK293 splicing luciferase reporter, 24 h, higher = more signal, called active from +8 up or from −8 down. (In general: A reporter such as luciferase makes a cellular process visible.)
For assay [5], the target named is Fibroblast growth factor 10 (Homo sapiens) (UniProt O15520). Nature of the assay: compounds binding fibroblast growth factor 10 – biochemical, small-molecule microarray, 635 nm fluorescence, primary screen (AID 1102). To be noted: FGF10 binding, fluorescence 635 nm, higher = more signal.
Sequence of Fibroblast growth factor 10 (Homo sapiens) (O15520 whole entry, looked up): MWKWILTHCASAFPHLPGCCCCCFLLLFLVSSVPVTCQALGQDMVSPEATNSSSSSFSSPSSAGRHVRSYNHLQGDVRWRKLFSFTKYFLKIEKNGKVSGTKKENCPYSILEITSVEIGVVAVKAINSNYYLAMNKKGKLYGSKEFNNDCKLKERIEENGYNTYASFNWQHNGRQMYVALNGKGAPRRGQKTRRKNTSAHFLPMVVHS
Assay [6] has as its system glycogen synthase kinase-3 (GSK3A per assay name; protocol says GSK3B). Nature of the assay: compounds binding glycogen synthase kinase-3 – biochemical, small-molecule microarray, 635 nm fluorescence, GSK3A, primary screen (AID 1103). Note: the record names both GSK3A and GSK3B. The note with it: fluorescence 635 nm, higher = more signal.
The target of assay [7] is Epidermal growth factor receptor (Homo sapiens) (UniProt P00533). In words: compounds binding epidermal growth factor receptor – biochemical, small-molecule microarray, 635 nm fluorescence, primary screen (AID 1104).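 Note: score merges 667 nm emission intensity with spot signal to noise over triplicate slides.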 The note with it: EGFR binding, higher = more signal.
Sequence of Epidermal growth factor receptor (Homo sapiens) (P00533 whole entry, looked up): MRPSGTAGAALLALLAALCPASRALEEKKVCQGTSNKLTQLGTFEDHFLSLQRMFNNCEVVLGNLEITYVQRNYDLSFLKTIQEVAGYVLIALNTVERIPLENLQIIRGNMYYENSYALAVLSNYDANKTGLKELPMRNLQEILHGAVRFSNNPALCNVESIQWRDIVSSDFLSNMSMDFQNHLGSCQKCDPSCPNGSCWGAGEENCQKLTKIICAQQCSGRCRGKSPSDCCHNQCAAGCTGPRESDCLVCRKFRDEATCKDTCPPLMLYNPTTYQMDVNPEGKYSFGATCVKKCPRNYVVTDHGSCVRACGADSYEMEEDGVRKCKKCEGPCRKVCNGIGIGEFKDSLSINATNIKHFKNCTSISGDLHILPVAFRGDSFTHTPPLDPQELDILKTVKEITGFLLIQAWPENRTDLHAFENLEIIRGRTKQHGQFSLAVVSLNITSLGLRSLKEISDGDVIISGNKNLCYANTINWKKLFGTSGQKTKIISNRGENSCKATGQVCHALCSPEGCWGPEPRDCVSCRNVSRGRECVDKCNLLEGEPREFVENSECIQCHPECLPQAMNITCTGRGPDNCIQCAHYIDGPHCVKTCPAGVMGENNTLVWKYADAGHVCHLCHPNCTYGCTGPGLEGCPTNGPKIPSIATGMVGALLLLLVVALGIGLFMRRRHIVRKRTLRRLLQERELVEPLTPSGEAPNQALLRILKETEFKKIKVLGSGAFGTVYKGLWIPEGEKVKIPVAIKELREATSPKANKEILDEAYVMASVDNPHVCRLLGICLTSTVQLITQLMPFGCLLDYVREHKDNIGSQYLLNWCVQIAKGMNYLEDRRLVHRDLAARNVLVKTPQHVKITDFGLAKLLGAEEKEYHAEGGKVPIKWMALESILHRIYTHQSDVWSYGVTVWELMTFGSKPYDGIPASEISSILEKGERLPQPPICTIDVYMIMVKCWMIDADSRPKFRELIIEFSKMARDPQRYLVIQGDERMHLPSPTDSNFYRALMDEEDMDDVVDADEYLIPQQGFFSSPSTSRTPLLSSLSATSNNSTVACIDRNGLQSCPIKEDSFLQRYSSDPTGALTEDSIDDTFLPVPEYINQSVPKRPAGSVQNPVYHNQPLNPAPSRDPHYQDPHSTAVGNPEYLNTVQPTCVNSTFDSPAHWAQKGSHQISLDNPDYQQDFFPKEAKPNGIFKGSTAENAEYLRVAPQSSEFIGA
In assay [8] the target is Follistatin-related protein 3 (Homo sapiens) (UniProt O95633). In words: compounds binding follistatin-related protein 3 – biochemical, small-molecule microarray, 635 nm fluorescence, primary screen (AID 1105).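 Note: score merges emission near 667 nm and signal to noise per printed spot across three slides.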 The note with it: FSTL3 binding, higher = more signal.
Sequence of Follistatin-related protein 3 (Homo sapiens) (O95633 whole entry, looked up): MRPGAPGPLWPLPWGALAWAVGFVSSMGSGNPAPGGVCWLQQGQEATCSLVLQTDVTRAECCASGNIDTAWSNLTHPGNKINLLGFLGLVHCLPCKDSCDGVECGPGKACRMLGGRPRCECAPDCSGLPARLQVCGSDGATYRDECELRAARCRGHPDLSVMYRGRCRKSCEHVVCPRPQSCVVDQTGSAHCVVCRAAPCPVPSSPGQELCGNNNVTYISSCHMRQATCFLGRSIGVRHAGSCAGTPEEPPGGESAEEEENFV
The target of assay [9] is Dickkopf-related protein 1 (Homo sapiens) (UniProt O94907). In words: small molecules binding DKK1 protein – biochemical, small-molecule microarray, 635 nm fluorescence scan, primary screen (AID 1106).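 Note: score merges emission near 667 nm with signal to noise over three replicate slides.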 The note with it: higher = more signal.
Sequence of Dickkopf-related protein 1 (Homo sapiens) (O94907 whole entry, looked up): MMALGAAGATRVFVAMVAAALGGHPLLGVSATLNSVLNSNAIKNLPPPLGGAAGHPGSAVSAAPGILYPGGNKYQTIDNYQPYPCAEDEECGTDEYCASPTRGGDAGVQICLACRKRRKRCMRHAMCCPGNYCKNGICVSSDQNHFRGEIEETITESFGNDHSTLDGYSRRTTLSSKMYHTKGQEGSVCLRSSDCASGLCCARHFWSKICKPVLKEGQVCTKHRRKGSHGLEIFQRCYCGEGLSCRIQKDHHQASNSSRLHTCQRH
Assay [10] has as its system Inhibin beta A chain (activin A). In words: small molecules binding activin A – biochemical, small-molecule microarray, 635 nm fluorescence scan, primary screen (AID 1107).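 Note: mouse activin A protein probed at 4.33 µg/mL on printed slides; score merges bound-protein fluorescence near 667 nm with spot signal-to-noise.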 The note with it: INHBA, higher = more signal.
Assay [11] deals with Human papillomavirus type 1a protein E7 (residues 44-93). Nature of the assay: small molecules binding HPV E7 44-93 – biochemical, small-molecule microarray, residues 44-93, 635 nm fluorescence, primary screen (AID 1108).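 Note: E7 fragment applied at 1 µg/mL in TBST for 1 h at 4 C; score combines spot fluorescence with its signal to noise ratio.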 The note with it: fluorescence 635 nm, higher = more signal.
Assay [12] can be described thus: hepatitis C replication reporter changes, two-sided – Huh7 cells, luciferase reporter, HCV replication inhibitor project, primary screen (AID 1109).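 Note: huh7 hepatoma cells harbouring a luciferase neomycin HCV replicon reporter; luciferase luminescence as measure of HCV replicon replication; test concentration not given here.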 To be noted: Huh7 HCV replicon luciferase reporter, 48 h; higher = more signal.
Assay [13] addresses Left-right determination factor 2 (Homo sapiens) (UniProt O00292). Nature of the assay: small molecules binding LEFTY2 protein – biochemical, small-molecule microarray, 635 nm fluorescence scan, primary screen (AID 1110). The note with it: higher = more signal.
Assay [14] deals with Calmodulin-1 (Homo sapiens) (UniProt P0DP23). In words: small molecules binding calmodulin-1 with EGTA – biochemical, small-molecule microarray, Cy5-labelled CALM1, profiling panel (AID 1111).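 Note: labelled calmodulin applied in Tris saline Tween buffer holding calcium plus EGTA and DTT.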 The note with it: Cy5-CALM1 binding fluorescence, higher = more signal.
Assay [15] has the same target. In words: small molecules binding Ca-loaded calmodulin-1 – biochemical, small-molecule microarray, Cy5-labelled CALM1, plus calcium, artefact control for SMM control-protein annotation, profiling panel (AID 1112).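 Note: score merges spot fluorescence with signal to noise from triplicate slides.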 To be noted: Cy5-CALM1 binding fluorescence, higher = more signal.
Assay [16] can be described thus: probe aWnt5a binding to arrayed compounds – biochemical, biotinylated probe, 635/667 nm fluorescence, primary screen (AID 1113).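 Note: score merges 667 nm fluorescence intensity with signal-to-noise per printed feature.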 To be noted: small-molecule microarray, higher = more signal.
Assay [17] can be described thus: probe aShh binding to arrayed compounds – biochemical, biotinylated probe, 635/667 nm fluorescence, primary screen (AID 1114).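 Note: probe is biotin-labelled aShh protein from a stem cell growth factor screen; measures binding of labelled protein to compounds printed on the slide; score merges feature fluorescence at 667 nm with signal-to-noise.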 To be noted: small-molecule microarray, higher = more signal.
Assay [18] in a line: probe aNog binding to arrayed compounds – biochemical, biotinylated probe, 635/667 nm fluorescence, primary screen (AID 1115).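 Note: probe is biotinylated aNog protein used at 0.15 µg/mL for 1 h at 4 C; z-score combines 667 nm fluorescence of each spot with its signal to noise.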 To be noted: small-molecule microarray, higher = more signal.
For assay [19], the target named is Torsin-1A-interacting protein 1 (Homo sapiens) (UniProt Q5JTV8). Nature of the assay: compound microarray binding of lysate hLAP1 – cell lysate, small-molecule microarray, COS7 lysate, 635/667 nm fluorescence, primary screen (AID 1116). The note with it: 635 nm fluorescence, higher = more signal.
Sequence of Torsin-1A-interacting protein 1 (Homo sapiens) (Q5JTV8 whole entry, looked up): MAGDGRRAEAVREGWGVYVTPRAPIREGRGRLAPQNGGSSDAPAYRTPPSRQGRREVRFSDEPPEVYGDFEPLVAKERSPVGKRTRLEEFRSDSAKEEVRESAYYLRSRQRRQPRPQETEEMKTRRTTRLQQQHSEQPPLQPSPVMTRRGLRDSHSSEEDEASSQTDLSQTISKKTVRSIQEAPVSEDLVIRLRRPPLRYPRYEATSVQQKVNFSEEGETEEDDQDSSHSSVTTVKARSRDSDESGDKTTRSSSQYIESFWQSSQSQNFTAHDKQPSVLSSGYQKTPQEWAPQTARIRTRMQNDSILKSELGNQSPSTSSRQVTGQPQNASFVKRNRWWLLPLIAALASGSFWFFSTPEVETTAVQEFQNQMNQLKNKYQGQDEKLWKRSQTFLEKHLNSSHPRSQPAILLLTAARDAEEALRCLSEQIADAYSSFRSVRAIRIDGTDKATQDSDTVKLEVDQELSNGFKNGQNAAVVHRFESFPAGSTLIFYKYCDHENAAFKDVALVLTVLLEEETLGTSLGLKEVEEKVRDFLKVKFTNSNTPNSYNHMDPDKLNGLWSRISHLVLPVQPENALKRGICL
The target of assay [20] is Alpha-bungarotoxin (Bungarus multicinctus) (UniProt P60615). In words: compounds binding labelled alpha-BTX control protein – biochemical, small-molecule microarray, Alexa647 label, 635/667 nm fluorescence, artefact control for SMM control protein annotation, profiling panel (AID 1117). The note with it: alpha-BTX-A647 binding fluorescence, higher = more signal.
Sequence of Alpha-bungarotoxin (Bungarus multicinctus) (P60615 whole entry, looked up): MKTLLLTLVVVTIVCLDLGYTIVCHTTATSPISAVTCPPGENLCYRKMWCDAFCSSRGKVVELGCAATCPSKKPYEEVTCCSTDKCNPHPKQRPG

SMILES strings stand for the structures. Calls of active or inactive are those of the source.

Here are results for five compounds from PubChem BioAssay.

Sequence of Left-right determination factor 2 (Homo sapiens) (O00292 whole entry, looked up): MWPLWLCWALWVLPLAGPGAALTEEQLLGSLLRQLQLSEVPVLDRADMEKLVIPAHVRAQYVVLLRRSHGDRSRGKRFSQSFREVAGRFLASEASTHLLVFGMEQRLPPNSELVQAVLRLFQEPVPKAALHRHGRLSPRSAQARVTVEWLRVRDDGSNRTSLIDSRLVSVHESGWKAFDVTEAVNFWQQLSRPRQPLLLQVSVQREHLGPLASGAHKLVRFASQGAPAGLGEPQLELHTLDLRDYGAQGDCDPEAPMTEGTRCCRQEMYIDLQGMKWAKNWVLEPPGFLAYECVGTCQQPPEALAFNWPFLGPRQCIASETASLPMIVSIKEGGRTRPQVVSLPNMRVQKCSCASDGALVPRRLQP

Regarding `COC(=O)C1=CC(CCCO)=CC(C2CC2)N(Cc2cc3c(cc2Br)OCO3)C=C1C(=O)OC` (stereo not given), the composite z-score in assay [1] is 1.57; in [2], 1.03; in [3], 1.14; in assay [5] it was 0.0344; in [6], 0.194; in assay [7] it was -0.482. Moreover, the composite z-score in assay [8] was 0.0154; in [9] it was 0.47; in [10], 0.945; in [11], 1.36; in assay [13] it was -0.998; in assay [14], 2.27. The composite z-score in assay [15] is 0.67; in assay [16] it was -0.0269; in assay [17] it was 0.0141; in [18], 0.842; in assay [19], 3.07; in assay [20], 1.97. Further, the z-score in assay [4] is -0.575 (inactive); in assay [12], -0.164.
As to `C/C=C/[C@@H](CCn1cc(CCO[Si](C(C)C)(C(C)C)C(C)C)nn1)[Si](C)(C)c1ccc(OC)cc1`, the composite z-score was -0.82 in assay [1]; -0.941 in [2]; -0.34 in [3]; -1.03 in assay [5]; -0.918 in assay [6]; -2.01 in [7]. Moreover, the composite z-score in [8] was -1.72; in [9] it was -1.03; in assay [10] it was 1.01; in assay [11], -0.77; in assay [13] it was -0.426; in assay [14] it was -2.98. Also, the composite z-score in assay [15] is -2.87; in assay [16], -0.182; in assay [17] it was -0.323; in assay [18], -0.866; in assay [19], -0.24; in [20], -1.25. The z-score is -2.83 (inactive) in assay [4] and -0.918 in assay [12].
`C=C[C@H](OC)[C@@H](OC(=O)Nc1ccc(OC)cc1)c1ccc(OC)c(O)c1`: the composite z-score in assay [1] was 0.29; in assay [2], -0.387; in assay [3] it was 0.703; in assay [5] it was -0.971; in [6], -0.761; in assay [7] it was -1.91. The composite z-score in assay [8] is -1.18; in [9], -1.61; in assay [10] it was -0.385; in [11], -1.51; in assay [13], -1.63; in [14], -1.07. Moreover, the composite z-score in [15] was -0.137; in assay [16], -0.202; in assay [17] it was 0.0062; in assay [18], -0.358; in assay [19] it was -0.557; in [20], -2.08. Also, the z-score in [4] is -1.48 (inactive); in assay [12], 0.369.
For `COC(=O)[C@@]1(CCC(=O)OC(C)(C)C)COC(c2ccc(OCCCO)cc2)=N1`, the composite z-score was -1.07 in [1]; 0.623 in assay [2]; 1.18 in assay [3]; -1.2 in [5]; -1.19 in [6]; -1.82 in assay [7]. Also, the composite z-score in [8] is -2.47; in [9], -2.17; in assay [10] it was -0.0726; in assay [11], -1.42; in assay [13], -1.57; in assay [14], -0.683. Further, the composite z-score was 0.674 in assay [15]; -0.197 in assay [16]; -0.0626 in assay [17]; 0.424 in assay [18]; -0.123 in assay [19]; -0.741 in assay [20]. Besides, the z-score in assay [4] was -0.493 (inactive); in assay [12] it was 0.136.
Take `O=C(N1CCCCC1)[C@@]1(Cc2ccccc2)N=C(c2ccc(OCCCO)cc2)O[C@H]1c1ccccc1`: the composite z-score in [1] is 1.43; in [2] it was 1.26; in assay [3] it was 1.31; in assay [5], 0.942; in assay [6], 0.258; in assay [7], -0.32. Also, the composite z-score is 0.606 in assay [8]; 0.0474 in assay [9]; 0.766 in assay [10]; 0.73 in assay [11]; -0.458 in [13]; 2.45 in assay [14]. The composite z-score was 1.09 in assay [15]; 0.801 in assay [16]; 0.106 in [17]; 1.9 in [18]; 2.95 in assay [19]; 3.12 in [20]. Also, the values for the z-score in [4] and in [12] were -1.96 (inactive) and -2.94, respectively.
